Source: PubChem BioAssay (NCI)
This is part of a sample that, as a whole, favours compounds with a hit. Of some 83,000 tested, about 20% had one in any assay.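 Plates (96-well) were seeded with cells, treated with compound at one concentration, and incubated for 48 hours before percent growth was determined.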 Unmarked numbers belong to inactive results. Calls of active or inactive are those of the source. Rule for the calls: active = growth percent below 10; inactive = the rest.

How the values were obtained:
Experiment in all cases: NCI-60 one-dose screen, 48 h (100 = growth as untreated, 0 = no growth, -100 = all killed)
SR leukemia = conditions: 10 µM unless noted
RPMI-8226 leukemia = conditions: 10 µM unless noted
OVCAR-8 ovarian = conditions: 10 µM unless noted
OVCAR-5 ovarian = conditions: 10 µM unless noted
OVCAR-4 ovarian = conditions: 10 µM unless noted
SK-OV-3 ovarian = conditions: 10 µM unless noted
IGROV1 ovarian = conditions: 10 µM unless noted
OVCAR-3 ovarian = conditions: 10 µM unless noted
HS 578T breast = conditions: 10 µM
NCI/ADR-RES ovarian = conditions: 10 µM unless noted

| SMILES | growth (SR leukemia) | growth (RPMI-8226 leukemia) | growth (OVCAR-8 ovarian) | growth (OVCAR-5 ovarian) | growth (OVCAR-4 ovarian) | growth (SK-OV-3 ovarian) | growth (IGROV1 ovarian) | growth (OVCAR-3 ovarian) | growth (HS 578T breast) | growth (NCI/ADR-RES ovarian) |
| --- | --- | --- | --- | --- | --- | --- | --- | --- | --- | --- |
| O=C(CN1CCN(c2ccccc2)CC1)N1CCN(c2nnc(-c3ccc(Cl)cc3)c(-c3ccc(Cl)cc3)n2)CC1 | 23.1% | -39.6% (active) | 68% | 111% | 45.5% | 103% | 50.7% | 64.3% | 77.5% | 60.4% |
| COc1ccc(NC(=O)/C=C/c2ccc(NC(=O)N3CCCC3)cc2)cn1 | 106% | 99.5% | 101% | 113% | 101% | 101% | 105% | 103% | 95.9% | 107% |
| Cc1ccc(-c2cnc3sc4ccc(Cl)cc4n23)cc1 | 111% | 98.6% | 103% | 106% | 86.9% | 75.7% | 81% | 101% | 110% | 94.6% |
| Nc1ccc(N(O)/C=C2\C=CC=CC2=O)cc1N | 95.3% | 52.8% | 95.4% | 71.1% | 99.6% | 107% | 80.2% | 89.1% | 94.2% | 82% |
| O=[N+]([O-])c1cccc([I+]c2ccccc2)c1 | 16.6% | 27.9% | 35% | 96.1% | 58.4% | 54.9% | 31.5% | 58.7% | 49.6% | 77.5% |
| COc1ccc2[nH]c(C(=O)OCc3ccc4c(Br)cc(Br)c(O)c4n3)cc2c1 | 2.81% (active) | -24.2% (active) | -27.7% (active) | -48.4% (active) | -44.2% (active) | 62.6% | -90.9% (active) | -91.3% (active) | -15.4% (active) | -30.6% (active) |
| COc1ccc(/C(=C\c2cc(OC)c(OC)c(OC)c2)C(=O)N2CCCNCC2)cc1 | 103% | 107% | 103% | 111% | 112% | 103% | 113% | 116% | 107% | 112% |
| O=C(N=Nc1c(Cl)c(O)c2ccccc2c1O)C(=O)Nc1cccc(C(F)(F)F)c1 | 32.2% | 76.9% | 83.6% | 118% | 66.9% | 89.6% | 39.3% | 24.7% | 83.8% | 71% |
| CCC(C)C1NC(=O)c2nc(oc2-c2ccccc2)-c2csc(n2)-c2csc(n2)-c2nc(oc2C)-c2coc(n2)CNC(=O)C(C(C)CC)NC1=O (stereo not given) | -47.8% (active) | -63.5% (active) | -62% (active) | -86.1% (active) | -80.6% (active) | -89.2% (active) | -71.5% (active) | -88% (active) | -57.3% (active) | 12.3% |
| CCSc1ccc([C@@H]2[C@@H](O)C(=O)N2c2cc(OC)c(OC)c(OC)c2)cc1 | 11.7% | 8.48% (active) | 16.1% | 54.8% | 41.7% | 39.1% | 32.5% | -3.92% (active) | 46.5% | 8.62% (active) |
| Clc1cc(Br)ccc1-c1ccc(CNCC2CCNCC2)o1 | 17.2% | 43.8% | 33.6% | 84.8% | -40.7% (active) | 67.2% | 53.8% | 14% | 62.4% | 54.7% |
| COC(=O)C(CCC(=O)CCl)N1C(=O)c2ccccc2C1=O (stereo not given) | 8.24% (active) | -8.21% (active) | 59.2% | 79.3% | 72.9% | 113% | 27.2% | 19.2% | 85.3% | 83.5% |
| O=C1/C(=C\c2cccn2Cc2ccc(F)cc2)c2ccccc2N1c1c(Cl)cccc1Cl | 76% | 74.6% | 81.5% | 81.9% | 34.1% | 96.2% | 55.8% | 80.7% | 92.9% | 76.1% |
| COc1ccc(C2=Nn3c(nnc3-c3ccc(Cl)cc3N)SC2)cc1 | 102% | 103% | 98.1% | 99.5% | 103% | 102% | 114% | 114% | 113% | 115% |
| Fc1ccc2nc(-c3ccc(-c4noc(-c5ccc(Cl)cc5)n4)cc3)[nH]c2c1 | 95.6% | 106% | 108% | 113% | 114% | 113% | 115% | 105% | 108% | 100% |
| Oc1c(C(c2ccc(F)cc2)N2CCCCC2)ccc2cncnc12 (stereo not given) | 15.7% | 22.1% | 8.68% (active) | 22.3% | 5.59% (active) | -14.9% (active) | 9.64% (active) | 11.1% | 13% | 20.3% |
| O=C(O)/C=C(\c1nc2ccc([N+](=O)[O-])cc2[nH]1)c1cc(Cl)ccc1O | 29.6% | -15.7% (active) | 24.5% | 87.1% | 8.51% (active) | 29.9% | 25.7% | -16% (active) | 45.9% | 17.7% |
| N#CC1=C(N)Oc2nc[nH]c(=O)c2C1c1cccs1 (stereo not given) | 92% | 100% | 98.3% | 100% | 90.9% | 105% | 111% | 108% | 112% | 113% |
| COc1ccc(NC(=O)c2ccc(C(F)(F)F)nc2Nc2ccc(Cl)cc2C)cc1Cl | 23.6% | -17.9% (active) | 15.6% | 10.1% | 24.6% | 45.4% | 27% | 15.5% | 10.8% | 13.3% |
| CCCCN(CCCC)CCCN=c1nc2c(c(N)n1-c1ccccc1)c(=S)n(-c1ccccc1)c(=S)n2-c1ccccc1 | -65.2% (active) | -53.4% (active) | -36.1% (active) | -60.2% (active) | -82% (active) | -86.5% (active) | -70.9% (active) | -100% (active) | -64.6% (active) | -71.1% (active) |
| C/C(=N\NC(=S)N1CCCCC1)c1ccccn1 | -7.37% (active) | -19.4% (active) | 16% | 29.3% | -30.6% (active) | 27.6% | 11.2% | -12.9% (active) | 16.8% | 15.2% |
| [Ag].[Ag].[NH-]S(=O)(=O)c1ccc(N=Nc2cc(N=Nc3ccc(S([NH-])(=O)=O)cc3)c3c(NC(=O)C(Cl)Cl)cccc3c2OC(=O)C(Cl)Cl)cc1.[c-]1nccs1.[c-]1nccs1 | 72.1% | 83.5% | 68.3% | 120% | 110% | 114% | 76.2% | 72.7% | 76.3% | 90.4% |
| COc1cccc(/C=N/N=C(N)N)c1 | 93% | 104% | 100% | 89.7% | 91.5% | 111% | 107% | 105% | 113% | 103% |
| Cc1ccccc1CNc1ncnc2[nH]ncc12 | 60.9% | 88.5% | 59.7% | 89.6% | 78% | 100% | -19.4% (active) | 117% | 165% | 106% |
| CCCCCCCCCCCCCCCc1cc(O)ccc1[N+](=O)[O-] | 74.5% | 36.3% | 76.9% | 94% | 87.2% | 92% | 73.9% | 87.7% | 82.1% | 77.1% |
